# Active and inactive are the calls of the source. The calls were made as follows: active = hit-call score of the fitted dose curve at least 0.9, where 1 is the maximum; inconclusive = response in the unintended direction; inactive = score below 0.9.
# Target: Estrogen receptor beta (Homo sapiens) (UniProt Q92731)
# Assay: OT_ER_ERbERb_1440: Odyssey Thera (OT) 24-hour HEK293T Protein-Complementation Assay for Estrogen Receptor-beta/-beta Homodimer (AID 2283380);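 also: scored as signal increase over DMSO baseline for both agonists and antagonists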
# Method: OT_ER_ERbERb_1440 is a cell-based assay that uses HEK293T, a human kidney cell line, with measurements taken at 24 hours after chemical dosing in a 384-well plate.OT_ER_ERbERb_1440 is one of one assay component(s) measured or calculated from the OT_ER_ERbERb_1440 assay. It is designed to make measurements of protein fragment complementation, a form of binding reporter, as detected with fluorescence intensity signals by Protein-fragment Complementation technology.Data from the assay component OT_ER_ERbERb_1440 was analyzed into 1 assay endpoint. This assay endpoint, OT_ER_ERbERb_1440, was analyzed in the positive analysis fitting direction relative to DMSO as the negative control and baseline of activity. Using a type of binding reporter, measures of receptor for gain-of-signal activity can be used to understand the binding at the pathway-level as they relate to the gene ESR2. Furthermore, this assay endpoint can be referred to as a primary readout, because the performed assay has only produced 1 assay endpoint. To generalize the intended target to other relatable targets, this assay endpoint is annotated to the nuclear receptor intended target family, where the subfamily is steroidal.
# Protein-fragment complementation assay, or PCA, is a method for the identification and quantification of protein-protein interactions. In the PCA, the proteins of interest ("bait" and "prey") are each covalently linked to fragments of a third protein (e.g. DHFR, which acts as a "reporter"). Interaction between the bait and the prey proteins brings the fragments of the reporter protein in close proximity to allow them to form a functional reporter protein whose activity can be measured. The OT ER beta / ER beta assay is a homodimer PCA of the ligand binding domain (LBD; amino acids 310-547) of human ER beta stably expressed in HEK293T cells. […] Cells are fixed in 4 percent formaldehyde and stained with Draq5 (BioStatus) to identify cells prior to signal detection. Fluorescent signal in the basal state of the assay is very low and is primarily punctuate and cytoplasmic. Modulation of this assay is quantified as an increase in mean fluorescence intensity in the nucleus (for agonists) or in the nucleus and cytoplasm (antagonists) relative to vehicle controls, and can be quantified on a high content imaging device or a laser scanning cytometer. The latter instrument is favored for this assay because of the rapid mode of data acquisition, the ability to acquire data from the entire cell population in a well (as opposed to a fraction of the well on the high content devices) and the larger dynamic range typically achieved with this instrument. To assess sensitivity of the ER beta/ER beta LBD assay to ligand, cells were treated with the ER agonist 17- beta-estradiol (E2) in 10-point concentration- response format for 24 hours and monitored response on a laser scanning plate cytometer (Acumen eX3; TTP Lab Tech).
# Chain of Estrogen receptor beta (Homo sapiens) (Q92731 whole entry, looked up): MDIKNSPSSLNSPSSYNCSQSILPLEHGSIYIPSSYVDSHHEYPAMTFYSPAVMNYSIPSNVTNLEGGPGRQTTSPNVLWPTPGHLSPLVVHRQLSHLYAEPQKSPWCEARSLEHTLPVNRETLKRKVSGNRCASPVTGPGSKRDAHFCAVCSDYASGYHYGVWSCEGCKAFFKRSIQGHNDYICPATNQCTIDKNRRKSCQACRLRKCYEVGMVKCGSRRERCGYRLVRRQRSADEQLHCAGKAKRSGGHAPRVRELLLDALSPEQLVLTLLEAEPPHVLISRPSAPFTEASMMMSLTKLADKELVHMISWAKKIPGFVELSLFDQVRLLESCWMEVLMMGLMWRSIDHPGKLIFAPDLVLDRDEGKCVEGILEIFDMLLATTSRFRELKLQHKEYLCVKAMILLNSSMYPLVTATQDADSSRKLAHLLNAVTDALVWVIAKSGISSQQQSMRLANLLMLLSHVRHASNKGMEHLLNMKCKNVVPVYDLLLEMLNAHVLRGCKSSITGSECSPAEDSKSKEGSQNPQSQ
SMILES,outcome,AC50
CCC(C)c1ccccc1O (centres undefined),inactive,
Cc1cc(C(C)(C)C)c(O)c(C(C)(C)C)c1,inactive,
Cc1[nH]nc2c1N=C(c1ccccc1Cl)c1cc([N+](=O)[O-])ccc1N2,inactive,
NS(=O)(=O)O,inactive,
O=C1NS(=O)(=O)c2ccccc21,inactive,
CCCCCCCCCCCCOC(=O)c1cc(O)c(O)c(O)c1,,11.9 µM (active)
O=C(O)c1cccc(C(=O)O)n1,inactive,
CC(O)COc1ccccc1 (centres undefined),inactive,
CC(=O)Nc1ccc(O)cc1,inactive,
Cc1ccc(S(=O)(=O)O)cc1,inactive,
CN(Cc1cnc2nc(N)nc(N)c2n1)c1ccc(C(=O)N[C@@H](CCC(=O)O)C(=O)O)cc1,inactive,
CN(C)CCOC(c1ccccc1)c1ccccc1,inactive,
CCc1ccccc1O,inactive,
CCCCCCCCCCCCCCC,inactive,
CCCCCCCCCC=CCC1CC(=O)OC1=O (centres undefined),inactive,
c1cnc2c(c1)ccc1cccnc12,inactive,
CC(C)[C@@H]1CC[C@@H](C)C[C@H]1O,inactive,
CCCCc1oc2ccccc2c1C(=O)c1cc(I)c(OCCN(CC)CC)c(I)c1,inactive,
COc1cc([N+](=O)[O-])ccc1N,,28.4 µM (active)
CCCCCCCCCCCC(=O)O,inactive,
CCCCCCC(C)(C)C(=O)O,inactive,
CCCCc1ccc2ccccc2c1S(=O)(=O)O,inactive,
O=S(=O)(O)c1ccccc1,inactive,
O=C(CCCN1CCC(O)(c2ccc(Cl)cc2)CC1)c1ccc(F)cc1,inactive,
CCCCCCc1ccc(N)cc1,inactive,
C[C@]12CC[C@@H]3c4ccc(O)cc4CC[C@H]3[C@@H]1C[C@@H](O)[C@@H]2O,,0.03 µM (active)
Cc1cc(Cc2cc(C)cc(C(C)(C)C)c2O)c(O)c(C(C)(C)C)c1,inactive,
Cc1cc(C(=C2C=CC(=Nc3ccc(S(=O)(=O)O)cc3)C=C2)c2ccc(Nc3ccc(S(=O)(=O)O)cc3)cc2)cc(S(=O)(=O)O)c1N,inactive,
NCc1cccc(CN)c1,inactive,

# — PubChem BioAssay (EPA / NIEHS)
